Records with an inconclusive call do not appear. Some of the results follow. Active and inactive are the calls of the source. Unless noted, calls come from the whole dose curve; as a rule, active = well fitted curve in the direction sought with a large enough effect; inconclusive = small, poorly fitted or top-dose-only effect, or another doubt; inactive = no such curve, though single readings can be large; an effect the other way counts as inactive or inconclusive.
Tested on: not listed separately
Assay: qHTS assay for small molecule agonists of retinoid X receptor alpha signaling (AID 588544; calls by dose curve;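 for activation: 0% = DMSO basal wells and 100% = reference agonist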)
Conditions: HEK293T RXRa-UAS-bla, beta-lactamase reporter, 18 h; 530 nm emission

Compound | max response
CC(C)[C@H](C(=O)O[C@H](C#N)c1cccc(Oc2ccccc2)c1)c1ccc(Cl)cc1 | -3.66%
COc1ccccc1[N+](=O)[O-] | 2.69%
N#CC(Br)(Br)C(N)=O | 6.67%

Biological target: Retinoic acid receptor RXR-alpha (Homo sapiens) (UniProt P19793)
Sequence (P19793 whole entry, looked up): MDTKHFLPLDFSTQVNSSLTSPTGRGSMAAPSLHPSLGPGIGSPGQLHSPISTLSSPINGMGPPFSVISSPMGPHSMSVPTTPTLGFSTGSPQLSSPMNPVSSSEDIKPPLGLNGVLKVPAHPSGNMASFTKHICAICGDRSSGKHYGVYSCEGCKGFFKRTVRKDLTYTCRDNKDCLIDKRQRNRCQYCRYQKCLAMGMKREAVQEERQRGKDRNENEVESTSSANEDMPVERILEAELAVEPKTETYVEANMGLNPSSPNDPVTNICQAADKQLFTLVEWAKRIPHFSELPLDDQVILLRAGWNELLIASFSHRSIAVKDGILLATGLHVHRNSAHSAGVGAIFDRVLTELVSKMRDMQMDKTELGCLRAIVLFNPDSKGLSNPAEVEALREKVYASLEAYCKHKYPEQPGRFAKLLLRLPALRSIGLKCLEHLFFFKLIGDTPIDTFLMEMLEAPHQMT
Assay: as above
Conditions: HEK293T RXRa-UAS-bla, beta-lactamase reporter, 18 h; series mostly up to 76.7 µM; activation: at the top concentration

Compound | activation
CC(C)NC(=O)N1CC(=O)N(c2cc(Cl)cc(Cl)c2)C1=O | -20.2% (inactive)
CC(C1CC1)C(O)(Cn1cncn1)c1ccc(Cl)cc1 (stereo unspecified) | 9.01% (inactive)
CC(C)[C@H](C(=O)O[C@H](C#N)c1cccc(Oc2ccccc2)c1)c1ccc(Cl)cc1 | -11.7% (inactive)
COc1ccccc1[N+](=O)[O-] | 4.33% (inactive)
N#CC(Br)(Br)C(N)=O | -26.6% (inactive)

Biological target: Thyroid hormone receptor beta (Homo sapiens) (UniProt P10828)
Sequence (P10828 whole entry, looked up): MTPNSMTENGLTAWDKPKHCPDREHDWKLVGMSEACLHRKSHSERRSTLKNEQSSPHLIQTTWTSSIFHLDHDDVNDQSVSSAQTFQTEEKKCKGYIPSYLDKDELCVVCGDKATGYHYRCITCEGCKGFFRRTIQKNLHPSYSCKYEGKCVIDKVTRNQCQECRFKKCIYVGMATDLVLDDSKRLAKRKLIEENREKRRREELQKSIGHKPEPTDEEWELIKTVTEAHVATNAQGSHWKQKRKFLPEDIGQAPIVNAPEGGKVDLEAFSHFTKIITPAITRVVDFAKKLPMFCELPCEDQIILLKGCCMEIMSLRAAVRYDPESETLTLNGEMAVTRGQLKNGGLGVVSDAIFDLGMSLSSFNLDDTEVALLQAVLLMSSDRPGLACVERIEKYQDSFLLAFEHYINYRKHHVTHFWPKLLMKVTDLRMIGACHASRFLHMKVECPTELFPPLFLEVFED
Assay: qHTS assay for small molecule agonists of thyroid hormone receptor beta signaling (AID 588545; calls by dose curve;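 note: 0% = DMSO only and 100% = 10 nM T3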)
Conditions: TR-UAS-bla GripTite HEK 293, beta-lactamase ratio, agonist mode, 18 h; series mostly up to 76.7 µM; activation: at the top concentration
Procedure, shortened: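 Beta-lactamase reporter activity under TR response element control is measured in HEK 293 cells after 18 hrs compound exposure. Signal is ratiometric CCF4 fluorescence, 460/530 nm.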

Compound | activation
CC(C)NC(=O)N1CC(=O)N(c2cc(Cl)cc(Cl)c2)C1=O | 6.29% (inactive)
CC(C1CC1)C(O)(Cn1cncn1)c1ccc(Cl)cc1 (stereo unspecified) | -12.1% (inactive)
CCOCn1c(-c2ccc(Cl)cc2)c(C#N)c(Br)c1C(F)(F)F | 2.18% (inactive)
CC(C)C(C(=O)OC(C#N)c1cccc(Oc2ccccc2)c1)c1ccc(Cl)cc1 (stereo unspecified) | -5.4% (inactive)

Tested on: not listed separately
Assay: qHTS assay for small molecule antagonists of retinoid X receptor alpha signaling (AID 588546; active = well fitted inhibition curve with a large enough effect in the signal ratio, with a control signal flat, not every such curve was filed as active; the % refers to the signal ratio; note: potency is the fitted concentration of half-maximal effect;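 for max response: cells stimulated with 9-cis-retinoic acid as agonist; % is set by controls: 0 for no effect and ±100 for the full control effect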)
Conditions: HEK293T RXRa-UAS-bla, beta-lactamase ratio, antagonist mode; measured here: W530 green channel, cytotoxicity proxy
Procedure, shortened: (§1)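 Beta-lactamase reporter inhibition, read as CCF4 fluorescence ratio (ex 405, em 460/530 nm) after 2 h at RT. HEK293T UAS-bla cells, 2500/well, were stimulated with 9-cis-RA at 500 or 100 nM final alongside test compound for 18 h at 37 C.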

Compound | max response
CC(C)NC(=O)N1CC(=O)N(c2cc(Cl)cc(Cl)c2)C1=O | 11.6%
CC(C1CC1)C(O)(Cn1cncn1)c1ccc(Cl)cc1 (stereo unspecified) | -3.3%
CCOCn1c(-c2ccc(Cl)cc2)c(C#N)c(Br)c1C(F)(F)F | 0.12%

Biological target: Retinoic acid receptor RXR-alpha (Homo sapiens) (UniProt P19793)
Assay: as above
Conditions: HEK293T RXRa-UAS-bla, beta-lactamase ratio, antagonist mode
Procedure, shortened: as §1

Compound | max response | Potency
CC(C)NC(=O)N1CC(=O)N(c2cc(Cl)cc(Cl)c2)C1=O | -6.64% (inactive) | 
CC(C1CC1)C(O)(Cn1cncn1)c1ccc(Cl)cc1 (stereo unspecified) | -4.42% (inactive) | 
CCOCn1c(-c2ccc(Cl)cc2)c(C#N)c(Br)c1C(F)(F)F |  | 2.24 µM (active)

Biological target: Vitamin D3 receptor (Homo sapiens) (UniProt P11473)
Sequence (P11473 whole entry, looked up): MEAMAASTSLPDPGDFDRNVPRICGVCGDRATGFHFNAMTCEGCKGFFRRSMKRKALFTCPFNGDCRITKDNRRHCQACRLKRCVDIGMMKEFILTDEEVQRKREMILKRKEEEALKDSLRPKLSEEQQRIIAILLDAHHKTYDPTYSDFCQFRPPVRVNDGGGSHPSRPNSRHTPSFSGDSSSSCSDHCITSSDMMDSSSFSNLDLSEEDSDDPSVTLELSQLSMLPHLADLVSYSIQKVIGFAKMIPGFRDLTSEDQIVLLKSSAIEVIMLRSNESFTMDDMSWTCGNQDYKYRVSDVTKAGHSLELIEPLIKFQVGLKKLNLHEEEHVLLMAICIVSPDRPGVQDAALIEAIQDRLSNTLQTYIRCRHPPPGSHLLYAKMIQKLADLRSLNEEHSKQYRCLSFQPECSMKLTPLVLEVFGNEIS
Assay: qHTS for Inhibitors of the vitamin D receptor (VDR): Hit Validation in Primary Screen (AID 602199); note: potency is the fitted concentration of half-maximal effect
Conditions: VDR-coactivator inhibition assay, qHTS confirmation
Procedure, shortened: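 Fluorescence polarization assay of VDR binding to Alexa 647-labelled SRC2-3 coactivator peptide: 800nM VDR with 5uM LG19078 agonist, compounds, 2 h at room temperature, read Ex 620 nm/Em 688 nm.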

Compound | Potency
Cc1ccnc(-n2c(C)cc(/C=C3\C(=O)NC(=S)N(C)C3=O)c2C)c1 | 29.9 µM (active)
O=C1NC(=O)N(c2ccccc2)C(=O)/C1=C/c1ccc([N+](=O)[O-])s1 | 26.7 µM (active)
O=C(O)CCn1cc(C=C2C(=O)NC(=S)NC2=O)c(-c2cccc(Br)c2)n1 | 6.7 µM (active)

Tested on: not listed separately
Assay: qHTS for Inhibitors of the vitamin D receptor (VDR): Hit Validation using a Texas Red Assay (AID 602201); note: potency is the fitted concentration of half-maximal effect; for activity, negative = inhibition: % is set by controls: 0 for no effect and ±100 for the full control effect
Conditions: VDR coregulator binding, Texas Red fluorescence polarization; series mostly up to 57.1 µM; activity, negative = inhibition: at the top concentration
Procedure, shortened: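 Fluorescence polarization (Ex 595/Em 615 nm) of Texas Red (7 nM) with 1.5 uM VDR-LBD and LG19078 (final concentrations). Compounds were incubated for 2 hours at room temperature.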

Compound | activity, negative = inhibition | Potency
O=C1NC(=O)C(=Cc2ccc(-c3cc(Cl)ccc3[N+](=O)[O-])o2)C(=O)N1 | 5.28% (inactive) | 
Cc1nn(Cc2ccccc2)c(C)c1C=C1C(=O)NC(=S)NC1=O | -17.6% (inactive) | 
CCOC(=O)c1c(NS(=O)(=O)c2ccccc2)n(CCCOC)c2nc3ccccc3nc12 |  | 3.55 µM (active)
CC(C)n1c(O)c(C2c3cc(Cl)ccc3Oc3[nH]c(=O)n(C(C)C)c(=O)c32)c(=O)[nH]c1=O (stereo unspecified) | -8.67% (inactive) | 
CN1C(=O)NC(=O)/C(=C\C=C\c2ccccc2[N+](=O)[O-])C1=O | -10.9% (inactive) | 
CN1C2CCC1/C(=C/c1ccccn1)C(=O)/C2=C\c1ccccn1 | -13.1% (inactive) | 
O=C1NC(=O)N(c2ccccc2)C(=O)/C1=C/c1ccc([N+](=O)[O-])s1 | -18.8% (inactive) | 
COC(=O)COc1ccc(/C=C2\C(=O)NC(=S)N(c3ccc(C)cc3)C2=O)cc1OC | -4.72% (inactive) | 
CN1CCC(O)(c2cccs2)C(C(=O)c2cccs2)C1 (stereo unspecified) |  | 28.2 µM (active)
O=C(O)CCn1cc(C=C2C(=O)NC(=S)NC2=O)c(-c2cccc(Br)c2)n1 | -5.32% (inactive) | 
O=c1oc2ccccc2c(O)c1[C@H]1c2ccc(O)cc2Oc2c1c(=O)oc1ccccc21 | 33.6% (inactive) | 
O=C(O)CCC(=O)NCCC1=c2ccccc2=N/C1=C\c1c(O)n(Cc2ccc(F)cc2)c(=S)[nH]c1=O | -3.97% (inactive) | 
O=C(O)CCn1cc(C=C2C(=O)NC(=S)NC2=O)c(-c2cccc(Cl)c2)n1 | -4.91% (inactive) | 
COc1cc(/C=C/[N+](=O)[O-])ccc1O | -14.9% (inactive) | 
Cc1ccc(N2C(=O)NC(=O)/C(=C\c3cnc(-c4ccccc4)nc3)C2=O)cc1 | -9.62% (inactive) | 
